Compound activity deposited in PubChem by Broad Institute.
Many of the other results were omitted from the sample, so hits are more common in it than they were.
BJeLR viability: BJeLR cell viability reduction. BJeLR fibroblasts viability, CellTiterGlo ATP luminescence, 48 h; HRASV12, hTERT and SV40 LT/ST transformed. viability loss activity score, % (test concentration not listed). hit rate 0.64% among 30,000; in the data active = viability loss activity score above about 50%; inconclusive = no clear call, values can overlap the other calls; inactive = below about 35%;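 note: higher score means fewer live cells and less ATP luminescence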
Shh pathway inh: Sonic Hedgehog pathway inhibition | Shh-LIGHT2 Gli-luciferase reporter, 30 h | inhibition, % (no concentration beside the values) | hit rate 2.1% among 22,000 | AID 2313;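 active = mean inhibition across valid replicates above about 65%, limit read from the data; inconclusive = mean under the limit, yet half or more replicates past it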;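 note: pathway switched on by Shh-conditioned medium diluted 1 in 25 in low serum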
MITF inh: inhibitors of MITF. inhibition, % (concentration not given with the values). hit rate 0.28% among 37,000. TRPM1 promoter luciferase, luminescence, 24 h; in the data active = inhibition above about 85%; inconclusive = no clear call, values can overlap the other calls; inactive = below about 68%;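 note: human melanocyte line stably carrying TRPM1 promoter luciferase reporter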
Starred values were filed as active, the others as inactive; ! = a repeat was not active.

What do the screens show for `CCN(CC)CCc1c(C)c2ccc(O)cc2oc1=O`?
BJeLR viability: -1.3

What do the screens show for `O=C(Cn1cc(C(=O)c2ccccc2)c2ccccc21)Nc1ccc(F)cc1`?
MITF inh: 37.9

What do the screens show for `CC1=CC2OC3[C@H](O)C[C@@](C)([C@]34CO4)[C@@]2(CO)[C@H](O)C1=O` (some centres undefined)?
BJeLR viability: 73.9*; Shh pathway inh: 40.1; MITF inh: 71.8

What do the screens show for `CN1CCc2nc(SCc3cccc(Cl)c3)c(C#N)cc2C1`?
BJeLR viability: 0.8

What do the screens show for `C[C@@H]1CC([C@H](O)CC2CC(=O)NC(=O)C2)C(=O)[C@@H](C)C1` (some centres undefined)?
BJeLR viability: 86.8*; Shh pathway inh: 68.4*; MITF inh: 55.4

What do the screens show for `CCOC(=O)C1=C(CN2CC=C(c3ccccc3)CC2)NC(=O)NC1c1ccc(OC)cc1` (centres undefined)?
BJeLR viability: -2.6

What do the screens show for `N#CC(C#N)=Cc1cc(O)c(O)c(O)c1`?
BJeLR viability: 1.1; Shh pathway inh: 41.9; MITF inh: -9.9

How did CNc1ccc2oc(C[C@@H]3OC4(CC[C@@H]3C)O[C@H](C(C)C(=O)c3ccc[nH]3)[C@H](C)C[C@H]4C)nc2c1C(=O)O (some centres undefined) do in these assays?
BJeLR viability: 72.5*; Shh pathway inh: 104.2*; MITF inh: 105.0*

How did C=CC1CN2CCC3(C(=O)Nc4ccccc43)C2CC1/C(=C/OC)C(=O)OC (centres undefined) do in these assays?
BJeLR viability: 0.4; Shh pathway inh: 10.4; MITF inh: 5.0

How did C=C1[C@@H](C)[C@H]2[C@H](Cc3ccccc3)NC(=O)[C@]23OC(=O)/C=C\[C@H](O)CCC[C@@H](C)C/C=C/[C@H]3[C@@H]1O do in these assays?
BJeLR viability: 38.9; Shh pathway inh: 64.9*; MITF inh: 21.3

What do the screens show for `CCC1(CC)OC(c2cccnc2)Nc2ccccc21` (centres undefined)?
BJeLR viability: -0.2

Results for CCC(C)N=Cc1c(O)[nH]c(=O)[nH]c1=O (centres undefined) ?
BJeLR viability: -1.8

Results for CO[C@H]1[C@H](O)[C@H](O[C@H]2CC[C@]3(C)C4CC[C@]5(C)C(C6=CC(=O)OC6)CC[C@]5(O)C4CC[C@@H]3C2)O[C@@H](C)[C@@H]1O (some centres undefined) ?
BJeLR viability: 111.3*; Shh pathway inh: -4.8; MITF inh: 21.3

How did COc1cccc(N2CCNCC2)c1 do in these assays?
BJeLR viability: 3.4

How did COCc1cc(OC(=O)N(C)C)nc(COc2ccc(Cl)cc2)n1 do in these assays?
BJeLR viability: 4.0

Results for CC1=NCCc2c1[nH]c1cc(O)ccc21 ?
BJeLR viability: -5.3; Shh pathway inh: 79.9*!; MITF inh: 1.2

Results for O=C(CC[N+](=O)[O-])OC[C@H]1O[C@@H](O)[C@H](OC(=O)CC[N+](=O)[O-])[C@@H](OC(=O)CC[N+](=O)[O-])[C@@H]1OC(=O)CC[N+](=O)[O-] ?
BJeLR viability: 2.3; Shh pathway inh: 40.9; MITF inh: 8.7

How did O=C(c1cnn(-c2ccccc2)c1-n1cccc1)N1CCC2(CC1)OCCO2 do in these assays?
BJeLR viability: -1.9

Results for CC(C)Sc1nnc(OC(=O)N(C)C)n1-c1cccc(C(F)(F)F)c1 ?
BJeLR viability: -5.8

How did NCC(=O)Nc1ccc(Br)cc1C(=O)c1ccccc1 do in these assays?
MITF inh: -124.8

How did CCSc1nc2ccccc2c(=O)n1-c1cccc(OC)c1 do in these assays?
BJeLR viability: 0.4

How did O=c1c2ccccc2nc(CSc2ncnc3ccccc23)n1-c1ccccc1F do in these assays?
MITF inh: 70.7

Results for CCCC12CNCC(C)(CNC1)C2=O ?
BJeLR viability: -1.2

Results for Brc1cccc(CN2CCN(Cc3cccc(Br)c3)CC2)c1 ?
BJeLR viability: 9.3

What do the screens show for `CC1=CC2/C=C(\C)CCC(O)C(O)/C=C/C(=O)C23C(=O)NC(CC(C)C)C3C1C` (centres undefined)?
BJeLR viability: 95.6*; Shh pathway inh: 71.1*; MITF inh: 89.5*

Results for C[C@]12CC[C@H](O)C[C@H]1CCC1C2CC[C@]2(C)[C@@H](C3=CC(=O)OC3)[C@@H](O)C[C@]12O (some centres undefined) ?
BJeLR viability: 30.1; Shh pathway inh: -46.6; MITF inh: -9.0

Results for C=CC1C[N+]2([O-])CCC1CC2C(O)c1ccnc2ccccc12 (centres undefined) ?
Shh pathway inh: -12.6

What do the screens show for `CN(CC(=O)Nc1ccc(Cl)cc1C(=O)c1ccccc1)S(=O)(=O)c1ccc(Cl)cc1`?
MITF inh: 10.7

How did O=[P+](c1ccccc1)c1ccccc1 do in these assays?
BJeLR viability: -9.4

Results for Cc1ccccc1CN1CCN(C(C)C)CC1 ?
BJeLR viability: -3.2

How did C[C@@H]1Cc2c(Cl)cc(C(=O)N[C@@H](Cc3ccccc3)C(=O)O)c(O)c2C(=O)O1 do in these assays?
Shh pathway inh: 78.1*

How did C[C@@H]1O[C@@H](O[C@@H]2C=C3CC[C@@H]4C(CC[C@]5(C)[C@@H](c6ccc(=O)oc6)CC[C@]45O)[C@@]3(C)CC2)[C@H](O)[C@H](O)[C@H]1O (some centres undefined) do in these assays?
BJeLR viability: 99.2*; Shh pathway inh: 23.1; MITF inh: 20.0

How did CCn1cnc2c(Nc3cccc(Cl)c3)nc(N[C@@H]3CCCC[C@@H]3N)nc21 do in these assays?
BJeLR viability: 57.3*; Shh pathway inh: 73.2*; MITF inh: 51.4

How did CC[C@@]1(O)C(=O)OCc2c1cc1n(c2=O)Cc2cc3c(O)cccc3nc2-1 do in these assays?
BJeLR viability: 106.7*; Shh pathway inh: 68.2*; MITF inh: 66.5

What do the screens show for `COc1ccc2c3c([nH]c2c1)C(C)=NCC3`?
BJeLR viability: -0.7; Shh pathway inh: -16.4; MITF inh: 11.7
